# High-throughput results as filed in PubChem BioAssay.
# A selection: hits, their analogues and other compounds. The true share with any hit is near 7.3%.
# HCMV antiviral: blocks human cytomegalovirus replication. HFF cells, HCMV-luciferase reporter, 72 h; active compounds read low. 4.5% of 410,000 active. activity change, negative = inhibition, % at 57.5 µM; in the data active = activity change below about -60%; inconclusive = no clear call, values can overlap the other calls; inactive = above about -39%
#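 Human foreskin fibroblasts infected with luciferase-reporter HCMV at MOI 1 PFU/cell, compounds at two doses. Luciferase measured 72 h post infection; normalized to buffer-only basal and Salinomycin (10uM) controls.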
# VACV mCherry inh: vaccinia inhibition (mCherry reporter); Vaccinia virus mCherry reporter infection, fluorescence; Potency, µM (series often up to 36.5 µM), inactives show top-dose activity change, negative = inhibition, actives largely listed as inhibitors; 0.63% of 310,000 active; calls by dose curve; tested in A549 cells; also: potency is read from the fitted curve at half-maximal effect; nearly all actives have a fitted effect of over 35% in size
# Vaccinia Venus: inhibitors of vaccinia virus (Venus reporter); 0.46% of 330,000 active; Vaccinia virus Venus reporter expression, fluorescence; Potency, µM (highest dose often 36.5 µM), inactives show at the top dose activity change, negative = inhibition, most hits filed as inhibitors; calls by dose curve; tested in A549 cells; also: potency is read from the fitted curve at half-maximal effect; nearly all actives have a fitted effect of over 30% in size
# FMDV inh: foot and mouth disease virus antiviral activity | FMDV antiviral cell-based qHTS | AID 1159524 | Potency, µM (doses to about 57.9 µM), for the others: top-dose activity change, negative = inhibition, usual class: inhibitors | 1.2% of 410,000 active; calls by dose curve; tested in HEK293T cells; also: read-out not given here; potency is read from the fitted curve at half-maximal effect; nearly all actives have a fitted effect of over 45% in size
# HCV inh: inhibitors of hepatitis C virus infection. Huh7.5.1 HCVcc-Cre infection, luciferase reporter, 44 h. Potency, µM (doses to about 41.8 µM), without a hit: at the top dose activity change, negative = inhibition, most hits filed as inhibitors. 3.4% of 340,000 active; active = well fitted inhibition curve with a large enough effect; inconclusive = small, poorly fitted or top-dose-only effect, or another doubt; inactive = no such curve, though single readings can be large or run the other way; also: potency is read from the fitted curve at half-maximal effect
#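 Luciferase read-out (15 sec integration) after a 15 min room-temperature substrate step quantifies HCVcc-Cre infection. Cells, 1,000 per well, had compound added 4 h post-plating, then virus at ~0.5 moi, and were cultured 44 h.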
# An asterisk follows results filed as active; i = inactive; ? = inconclusive; · = no result shown; ! = not active in a repeat; [ ] = another dose, or the depositor's remark. % is scaled to controls: 0 for no effect and ±100 for the full control effect.
SMILES,HCMV antiviral,VACV mCherry inh,Vaccinia Venus,FMDV inh,HCV inh
N#Cc1c(-n2ncnc2-c2ccccc2C(F)(F)F)sc2c1CCCCC2,-69.0*,-5.1%,8.3%,0.355µM*,·
COc1cc(-c2noc(-c3ccc(NCc4ccco4)c([N+](=O)[O-])c3)n2)cc(OC)c1OC,-0.9,-10.2%,-5.2%,-19.8%,·
CCOc1cc2c(cc1O)C(=NOC)CC1C2CCC2(C)C(O)CCC12 (stereo unspecified),-72.6*,?,?,0.9%,-29.7%
CC(Sc1nnc2ccc3ccccc3n12)C(=O)Nc1ccc(Cl)cc1 (stereo unspecified),4.7,-16.8%,-17.3%,-6.7%,·
COc1ccc(NC(=O)c2ccco2)cc1NC(=O)c1cccc(C)c1OC,?,-14.5%,-20.4%,-14.6%,·
COc1ccc(C(C)=O)cc1CSc1nnc(Nc2ccc(C)cc2)s1,-61.1*,?,-25.6%,0.0%,?
COc1cccc(NS(=O)(=O)c2ccc3[nH]cc(C(=O)N(C)C4CCCCC4)c(=O)c3c2)c1,37.4,-2.4%,-5.8%,20.3%,·
CNc1nc(NCCOc2ccccc2Cl)c2sccc2n1,-7.8,i,?,?,·
COc1ccc2c(c1)Sc1ccccc1N2,-80.7*,3.1%,1.6%,20.8%,?
O=C(Nc1ccc(Br)cc1)c1ccc(F)c(S(=O)(=O)N2CCc3ccccc32)c1,-92.3*,-16.4%,?,?,·
Cc1ccc(S(=O)(=O)N(C)C)cc1-n1c(SCC(=O)Nc2ccccc2)nc2ccccc2c1=O,-71.8*,-13.7%,-4.0%,-21.3%,?
CCCN1C(=O)c2ccccc2NC1c1ccc(OC)c(COc2cccc(OC)c2)c1 (stereo unspecified),·,5.2%,-18.4%,·,·
CCN(CCCNC(=O)CN1N=C(c2ccc(OC)cc2)CCC1=O)c1cccc(C)c1,-6.1,-12.0%,-6.7%,-22.1%,·
COc1ccc(N(Cc2cc3cccc(C)c3[nH]c2=O)C(=O)c2cccc(Cl)c2)cc1,-17.9,-5.3%,-23.1%,-5.2%,·
COc1ccc2c(-c3ccccc3)cc(N3CCOCC3)nc2c1,-25.9,·,-23.8%,?,12.6µM*
CN(C)CC/C=C1\c2ccccc2Sc2cc(F)c(Cl)cc21,-65.2*,-8.8%,?,?,?
Cc1nnc(N2CCC(C(=O)N3CCCCC3)CC2)c2nn(-c3ccccc3)c(C)c12,-33.4,-18.0%,-10.6%,2.8%,·
C/C(=N\N1CCCCC1c1cccnc1)c1c(O)n(C2CCCCC2)c(=S)[nH]c1=O (stereo unspecified),-102.8*,?,-16.4%,-28.7%,?
COc1cc(/C=C2/SC(=S)N(Cc3ccccc3)C2=O)ccc1O,41.7,60.0%,i,-3.7%,-10.9%
CCCCNC(=O)CCn1ccc2cc(S(=O)(=O)N3CCCC3)ccc21,-10.8,·,·,6.7%,-6.5%
CC(C)Cn1c(/C=N/Nc2nc3ccccc3[nH]2)nc2ccccc21,-97.0*,?,?,25.1µM*,2.51µM*
CCOC(=O)c1c(Nc2ccc(O)cc2)nnc(-c2ccccc2)c1-c1ccccc1,-37.8,-10.6%,-4.6%,0.0%,·
COc1ccc(OC)c(/C=C/c2ccc3ccccc3n2)c1,·,-23.3%,-16.8%,·,·
CC(=O)Nc1nc2cc3c(cc2s1)OCO3,-4.7,-19.5%,3.4%,46.9%,8.1%
CCOC(=O)c1c(SC)n(-c2ccccc2)c(=S)n(-c2ccccc2)c1=O,0.7,-2.9%,-2.2%,-14.3%,19.9%
SMILES,HCMV antiviral,VACV mCherry inh,Vaccinia Venus,FMDV inh,HCV inh
COc1ccccc1C(=O)NCCOc1ccc(C(C)(C)C)cc1,-14.9,·,·,-19.4%,-19.9%
Cc1ccc(N=Nc2c(C)[nH]n(C(N)=S)c2=O)cc1,22.5,?,-18.8%,28.2%,2.82µM*
O=C(CSc1nnc(CNc2ccc(F)cc2)o1)N1c2ccccc2Sc2ccccc21,-37.1,·,·,?,10µM*
O=C(CC1NCCc2ccccc21)Nc1ccc(Oc2ccccc2)cc1 (stereo unspecified),?,-16.3%,-10.8%,?,11.2µM*
COc1ccc(C2=NOC(COc3ccc4c(C)cc(=O)oc4c3)C2)c(OC)c1 (stereo unspecified),-68.9*,?,?,2.9%,?
O=C(NC1CCN(Cc2ccccc2)CC1)c1ccccc1OCc1ccccc1Cl,-62.7*,-2.5%,-15.2%,-29.2%,?
COc1cc(=O)n2c(c1C(=O)N(C)Cc1nonc1C)CCN(Cc1ccc(F)cc1)CC2,·,-13.8%,-8.4%,-8.8%,·
Cc1ccc(Cn2c(C(=O)O)c(CNCCc3ccco3)c3ccc(C)cc32)cc1,48.8,13.6%,-2.1%,6.8%,·
COc1ccc(S(=O)(=O)NCCc2sc3nc(-c4ccc(C)cc4)nn3c2C)cc1F,-73.8*,?,?,-20.1%,·
O=C(CNC(=O)c1ccccc1)NCC(=O)OCC(=O)c1ccc2ccccc2c1,·,-10.1%,-16.1%,·,·
O=C(Cn1cc(S(=O)(=O)N2CCN(c3ccccc3F)CC2)c2ccccc2c1=O)NCCCN1CCCCCC1,-17.0,?,-12.8%,-6.3%,22.4µM*
O=C1C2CCCN2C(c2ccccc2F)N1c1ccc(Cl)cc1 (stereo unspecified),-63.8*,·,·,7.9%,3.0%
CCCCn1c(SCC(=O)Nc2cc(NC(=O)c3ccco3)ccc2C)nc2ccccc2c1=O,-76.0*,·,·,-11.7%,?
Cc1ccc(NC(=S)N2CCCC(c3nc4ccc(C)cc4[nH]3)C2)c(C)c1 (stereo unspecified),-15.1,?,?,·,10µM*
COc1cc(/C=N/N=C(N)N)ccc1OCc1ccccc1Cl,-100.2*,·,·,-38.7%,14.1µM*
N#CC1=C(N)N2C(=C(C#N)C1c1ccc(Br)cc1)Nc1ccccc12 (stereo unspecified),-100.2*,·,·,?,6.31µM*
O=C(NCCN1CCC(n2c(=O)[nH]c3ccccc32)CC1)c1ccccc1,-10.4,-2.3%,-9.5%,-19.1%,·
Cc1cccc(-c2nc3c(N4CCOCC4)nccc3[nH]2)c1,-0.5,·,·,·,·
COc1ccc(CCN(Cc2nc3ccccc3c(=O)[nH]2)C(=O)c2ccco2)cc1,40.2,-7.5%,0.7%,-4.1%,5.0%
CN(C1CCCC1)C1CCN(C(=O)CNC(=O)/C=C/c2ccccc2)CC1,?,-25.9%,-10.7%,-21.5%,19.9%
CC1Cc2ccccc2C[N+]1(C)CC(=O)c1cccc([N+](=O)[O-])c1 (stereo unspecified),·,-0.2%,-11.3%,·,·
Cn1c(=O)n(-c2ccc(F)c(Cl)c2)c(=O)c2sc3ccccc3c21,-18.1,7.3%,-2.9%,4.0%,·
CC(C)N1C/C(=C/c2ccsc2)C(=O)/C(=C/c2ccsc2)C1,-84.6*,-17.9%,-8.8%,15.8µM*,?
COc1ccccc1Cn1c(-c2ccccc2OC)nc2ccccc21,-67.6*,-24.4%,-16.3%,?,0.9%
COc1ccc(N2CCn3c2nc2c3c(=O)n(CCCc3ccccc3)c(=O)n2C)c(OC)c1,-90.5*,·,·,12.6µM*,14.1µM*
CN(C)CCC=C1c2ccccc2C=Cc2ccccc21,14.2,-9.0%,-16.1%,-26.1%,31.6µM*
